“And” between values parts separate entries of the source, which are not always exact repeats. Equal entries are not always repeated. About 2,000 (36%) of roughly 5,500 compounds were called active. Roughly 18% stayed inconclusive and do not appear here. Cut-off read from the data, not from the text of the source: active = normalized growth mostly below about 0.91 (no sharp cut-off); inconclusive = no clear call, values can overlap the other calls; inactive = mostly above about 0.92. Some of the results follow.
Experiment: chemical genetic growth profiling, strain panel (AID 1159580);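 note: tested at 20 µM; growth read once vehicle control cultures reached saturation at 30 °C; 1 = growth at the plate median or of vehicle wells; lower values mean less growth of the strain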
Conditions: S. cerevisiae deletion strains, growth OD

Measured: normalized growth

CCCCCC1C(=O)CCC1CC(=O)O (stereo unspecified)
inactive: locus YAL013W, strain DEP1, hits give low values 0.997 | locus YAL021C, strain ccr4, hits give low values 0.984 | locus YAL026C, strain drs2, hits give low values 0.994 | locus YAL030W, strain snc1, hits give low values 0.984 | locus YBL061C, strain skt5, hits give low values 0.988 | locus YBR009C, strain hhf1, hits give low values 1.01 | locus YBR021W, strain FUR4, hits give low values 0.991 | locus YBR023C, strain chs3, hits give low values 0.99 | locus YBR171W, strain sec66, hits give low values 1 | locus YBR229C, strain ROT2, hits give low values 1 | locus YBR231C, strain swc5, hits give low values 1 | locus YBR279W, strain paf1, hits give low values 0.98 | locus YCL011C, strain gbp2, hits give low values 0.995 | locus YCL016C, strain dcc1, hits give low values 0.98 | locus YCL029C, strain bik1, hits give low values 0.998 | locus YCL061C, strain MRC1, hits give low values 0.991 | locus YCL069W, strain vba3, hits give low values 0.995 | locus YCR088W, strain abp1, hits give low values 0.976 | locus YDL005C, strain med2, hits give low values 0.982 | locus YDL035C, strain GPR1, hits give low values 1.01 | locus YDL040C, strain nat1, hits give low values 0.995 | locus YDL074C, strain BRE1, hits give low values 1.01 | locus YDL101C, strain DUN1, hits give low values 1.01 | locus YDL134C, strain PPH21, hits give low values 1.06 | locus YDL185W, strain tfp1, hits give low values 0.974 | locus YDL192W, strain arf1, hits give low values 0.986 | locus YDR001C, strain nth1, hits give low values 0.986 | locus YDR069C, strain doa4, hits give low values 1.01 | locus YDR101C, strain arx1, hits give low values 0.99 | locus YDR137W, strain rgp1, hits give low values 0.998 | locus YDR150W, strain NUM1, hits give low values 1.02 | locus YDR159W, strain sac3, hits give low values 0.997 | locus YDR162C, strain NBP2, hits give low values 1.04 | locus YDR195W, strain ref2 0.999 | locus YDR297W, strain sur2, hits give low values 0.988 | locus YDR318W, strain mcm21, hits give low values 0.992 | locus YDR334W, strain swr1, hits give low values 0.981 | locus YDR335W, strain msn5, hits give low values 0.981 | locus YDR388W, hits give low values 0.994 | locus YDR392W, strain spt3, hits give low values 0.91 | locus YDR502C, strain sam2, hits give low values 1.01 | locus YEL003W, strain gim4, hits give low values 0.987 | locus YEL037C, strain rad23, hits give low values 0.972 | locus YEL061C, strain CIN8 (second series), hits give low values 0.984 | locus YEL061C, strain CIN8, hits give low values 1 | locus YER015W, strain faa2, hits give low values 0.983 | locus YER016W, strain bim1, hits give low values 0.984 | locus YER110C, hits give low values 0.982 | locus YER111C, strain swi4, hits give low values 0.975 | locus YER155C, strain BEM2 (second series), hits give low values 0.982 | locus YER155C, strain BEM2, hits give low values 0.989 | locus YER167W, strain BCK2, hits give low values 1.01 | locus YFR010W, strain ubp6, hits give low values 0.987 | locus YGL078C, strain dbp3, hits give low values 0.988 | locus YGL086W, strain mad1, hits give low values 0.994 | locus YGL167C, strain pmr1, hits give low values 0.986 | locus YGL173C, strain kem1, hits give low values 0.989 | locus YGL227W, strain vid30, hits give low values 0.998 | locus YGL240W, strain doc1, hits give low values 0.998 | locus YGL248W, strain PDE1, hits give low values 0.998 | locus YGL253W, strain hxk2, hits give low values 0.996 | locus YGR135W, strain pre9, hits give low values 0.994 | locus YGR252W, strain gcn5, hits give low values 0.993 | locus YHR013C, strain ard1, hits give low values 0.972 | locus YHR027C, strain rpn1, hits give low values 0.98 | locus YHR030C, strain SLT2, hits give low values 0.992 and 0.982 | locus YHR079C, strain IRE1 (second series), hits give low values 0.987 | locus YHR079C, strain IRE1, hits give low values 0.99 | locus YHR094C, strain hxt1, hits give low values 0.969 | locus YHR129C, strain ARP1, hits give low values 1 | locus YHR142W, strain chs7, hits give low values 0.973 | locus YHR200W, strain rpn10, hits give low values 0.988 | locus YIL066C, strain RNR3, hits give low values 1.03 | locus YIL073C, strain SPO22, hits give low values 1.04 | locus YIL125W, strain kgd1, hits give low values 0.985 | locus YIR030C, strain dcg1, hits give low values 0.986 | locus YJL092W, strain hpr5, hits give low values 0.983 | locus YJL095W, strain BCK1 (second series), hits give low values 0.993 | locus YJL095W, strain BCK1, hits give low values 1.05 and 0.989 | locus YJL115W, strain asf1, hits give low values 0.973 | locus YJL129C, strain trk1, hits give low values 0.961 | locus YJL134W, strain LCB3, hits give low values 0.991 | locus YJL154C, strain vps35, hits give low values 0.982 | locus YJL164C, strain tpk1, hits give low values 0.998 | locus YJL166W, strain qcr8, hits give low values 0.996 | locus YJL168C, strain set2, hits give low values 0.991 | locus YJL187C, strain SWE1 (second series), hits give low values 1.02 | locus YJL187C, strain SWE1, hits give low values 0.984 | locus YJR043C, strain POL32, hits give low values 1.03 | locus YJR066W, strain TOR1, hits give low values 0.967 | locus YKL009W, strain mrt4, hits give low values 0.972 | locus YKL068W, hits give low values 0.981 | locus YKL085W, strain MDH1 (second series), hits give low values 0.992 | locus YKL085W, strain MDH1, hits give low values 0.992 | locus YKL160W, strain elf1, hits give low values 0.978 | locus YKL190W, strain CNB1, hits give low values 1 | locus YKR001C, strain vps1, hits give low values 0.987 | locus YKR026C, strain gcn3, hits give low values 0.985 | locus YKR091W, strain srl3, hits give low values 0.98 | locus YLL001W, strain dnm1, hits give low values 0.961 | locus YLL026W, hits give low values 0.994 | locus YLL041C, strain sdh2, hits give low values 0.989 | locus YLR027C, strain aat2, hits give low values 0.984 | locus YLR039C, strain RIC1, hits give low values 1.06 | locus YLR058C, strain SHM2, hits give low values 1.01 | locus YLR102C, strain apc9, hits give low values 0.978 | locus YLR113W, strain HOG1, hits give low values 0.95 | locus YLR221C, strain rsa3, hits give low values 0.993 | locus YLR258W, strain gsy2, hits give low values 0.986 | locus YLR262C, strain YPT6 (second series), hits give low values 0.99 | locus YLR262C, strain YPT6, hits give low values 1.07 | locus YLR268W, strain sec22, hits give low values 1 | locus YLR320W, strain mms22, hits give low values 0.967 | locus YLR330W, strain CHS5, hits give low values 0.993 | locus YLR342W, strain FKS1 (second series), hits give low values 1.02 | locus YLR342W, strain FKS1, hits give low values 0.982 | locus YLR357W, strain rsc2, hits give low values 0.994 | locus YLR370C, strain arc18, hits give low values 0.983 | locus YLR371W, strain rom2, hits give low values 0.987 | locus YLR384C, strain iki3, hits give low values 0.978 | locus YLR418C, strain cdc73, hits give low values 0.989 | locus YML016C, strain PPZ1, hits give low values 0.995 | locus YML032C, strain rad52, hits give low values 0.987 | locus YML120C, strain ndi1, hits give low values 0.99 | locus YML124C, strain tub3, hits give low values 0.985 | locus YMR058W, strain fet3, hits give low values 0.983 | locus YMR078C, strain ctf18, hits give low values 1.01 | locus YMR125W, strain sto1, hits give low values 0.965 | locus YMR129W, hits give low values 0.989 | locus YMR205C, strain PFK2, hits give low values 0.969 | locus YMR223W, strain ubp8, hits give low values 0.994 | locus YMR231W, strain pep5, hits give low values 0.983 | locus YMR307W, strain GAS1, hits give low values 1.06 | locus YNL067W, strain RPL9B, hits give low values 1.04 | locus YNL071W, strain lat1, hits give low values 0.99 | locus YNL128W, strain TEP1, hits give low values 1 | locus YNL183C, strain NPR1, hits give low values 0.931 | locus YNL209W, strain ssb2, hits give low values 0.995 | locus YNL233W, strain BNI4, hits give low values 1.03 | locus YNL248C, strain rpa49, hits give low values 0.99 | locus YNL250W, strain rad50, hits give low values 0.976 | locus YNL271C, strain bni1, hits give low values 0.969 | locus YNL298W, strain CLA4, hits give low values 0.968 | locus YNL307C, strain MCK1, hits give low values 0.989 | locus YNL322C, strain KRE1 (second series), hits give low values 0.972 | locus YNR049C, strain mso1, hits give low values 0.984 | locus YNR052C, strain pop2, hits give low values 0.975 | locus YOL006C, strain TOP1, hits give low values 1.02 | locus YOL012C, strain htz1 1.21 | locus YOL147C, strain pex11, hits give low values 0.986 | locus YOR001W, strain rrp6, hits give low values 0.997 | locus YOR061W, strain CKA2, hits give low values 0.996 | locus YOR069W, strain VPS5, hits give low values 0.993 | locus YOR070C, strain gyp1, hits give low values 0.99 | locus YOR080W, strain dia2, hits give low values 0.987 | locus YOR083W, strain WHI5, hits give low values 0.959 | locus YOR106W, strain vam3, hits give low values 0.987 | locus YOR136W, strain idh2, hits give low values 0.982 | locus YOR144C, strain elg1, hits give low values 0.994 | locus YOR184W, strain ser1, hits give low values 1.02 | locus YOR231W, strain MKK1, hits give low values 1.01 | locus YOR265W, strain rbl2, hits give low values 0.989 | locus YOR270C, strain vph1, hits give low values 0.961 | locus YOR290C, strain snf2, hits give low values 0.916 | locus YOR316C, strain cot1, hits give low values 0.981 | locus YPL051W, strain arl3, hits give low values 0.982 | locus YPL055C, strain LGE1, hits give low values 1.06 | locus YPL078C, strain atp4, hits give low values 0.979 | locus YPL106C, strain sse1, hits give low values 0.99 | locus YPL240C, strain hsp82, hits give low values 0.985 | locus YPL256C, strain CLN2, hits give low values 0.964 | locus YPR119W, strain clb2, hits give low values 0.988 | locus YPR141C, strain kar3, hits give low values 0.981 | locus YPR163C, strain tif3, hits give low values 0.978 | locus YPR167C, strain met16, hits give low values 0.997 | strain wtn01, hits give low values 1.01
